U2OS ROS induce: raises reactive oxygen species in U2OS cancer cells. U2OS ROS induction, H2DCF-DA fluorescence. ROS induction (% of piperlongumine), % at 10 µM. hit rate 2% among 46,000. AID 624156; in the data active means ROS induction above about 79%, passing the limit was not always enough
YB-1 expr inh: YB-1 expression inhibition; U2OS, qRT-PCR YB-1 vs CDIP delta delta Cp, 16 h; hits give high values; zero = DMSO, each unit about twofold; delta delta Cp (YB-1 minus CDIP) (test concentration not listed); hit rate 0.37% among 30,000; AID 434959;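 active means delta delta Cp rounded down to an integer at or above 3, about 3 SD of DMSO wells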;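 further: higher means less YB-1 transcript or more CDIP transcript relative to DMSO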
Of the large screens only hits and unclear results are named; the others gave an inactive call. Rows were chosen to be rich in hits. Some 2.1% of all compounds tested hit in one or more screens of this group.

COc1cccc(NC(=S)N(Cc2ccccc2)Cc2ccc(C)o2)c1	none (no result: YB-1 expr inh)
COc1ccc(Cn2c(CCC(=O)NCCC3=CCCCC3)nc3ncccc3c2=O)cc1	none (no result: YB-1 expr inh)
CCn1c(=Nc2ccc(C)cc2)ccc2cc(C)ccc21	none (no result: YB-1 expr inh)
CCOc1cc(C)c(S(=O)(=O)NCCN2CCOCC2)cc1C	none (no result: YB-1 expr inh)
CN(C(=O)C(Cl)Cl)c1ccc(OC(=O)c2ccco2)cc1	YB-1 expr inh 3.72
O=c1nc(NCCO)ccn1-c1nc(-c2ccccc2)sc1-c1ccccc1	none (no result: YB-1 expr inh)
CCCCCCCCCC/C=C\CCCCCCCc1cccc(O)c1C(=O)O	none
COc1cc(OC)c2c(=O)c(O)c(-c3ccc(OC)c(OC)c3)oc2c1	U2OS ROS induce 83
O=C(NC1CCCCC1NC(=O)c1ccccc1Cl)c1ccccc1Cl (stereo unspecified)	none (no result: YB-1 expr inh)
Cc1cc(C)cc(NC(=O)NCc2csc(-c3cccs3)n2)c1	none (no result: YB-1 expr inh)
Cn1c(CNC(=O)c2cccs2)nnc1SCc1ccccc1	none (no result: YB-1 expr inh)
CSc1sc(C(=O)Sc2ccccc2)c2c1S(=O)(=O)N(C)c1ccccc1-2	none
COc1ccc(CN(C)C[C@@H]2Oc3c(NC(=O)Nc4ccc(OC)cc4)cccc3C(=O)N([C@H](C)CO)C[C@H]2C)cc1	none
COc1ccc(/C=C/C(=O)NCC2(c3ccccc3)CCOCC2)cc1	none (no result: YB-1 expr inh)
CCC(C(=O)N1CCN(c2cc(C)ccc2C)CC1)n1sc2ccccc2c1=O (stereo unspecified)	none (no result: YB-1 expr inh)
CCCc1nc(C)c2c(=O)[nH]c(-c3cc(S(=O)(=O)N4CCN(CC)CC4)ccc3OCC)nn12	U2OS ROS induce 134
O=C(N/N=C/c1ccc([N+](=O)[O-])s1)c1ccccn1	none
c1ccc(Nc2ncnc3sc4c(c23)CCCC4)cc1	U2OS ROS induce 103 (no result: YB-1 expr inh)
Cc1noc(C)c1NC(=O)Nc1ccc2c(c1)C(=O)N([C@H](C)CO)C[C@H](C)[C@@H](CN(C)Cc1ccc(Cl)c(Cl)c1)OCCCC[C@@H](C)O2	YB-1 expr inh 6.11
Cc1ccc(Nc2ncc(C(=O)NCCC3=CCCCC3)c3ccccc23)cc1Cl	none (no result: YB-1 expr inh)
CCOC(=O)Nc1cccc2nsnc12	none (no result: YB-1 expr inh)
CNC(=O)c1ccc(C(C)(C)C)cc1	none (no result: YB-1 expr inh)
O=C(NCc1ccco1)c1ccc(Cn2c(=S)[nH]c3ccc(Br)cc3c2=O)cc1	U2OS ROS induce 81 (no result: YB-1 expr inh)
Cc1ccc(S(=O)(=O)Nc2ccc3c(c2)CC(=O)N([C@H](C)CO)C[C@H](C)[C@H](CN(C)S(=O)(=O)c2cccs2)O3)cc1	U2OS ROS induce 96
O=C(CCNS(=O)(=O)c1ccc(Br)cc1)NC1CCCC1	none (no result: YB-1 expr inh)
N#CCSC1=Nc2ccccc2C2=NC(CCC(=O)NC3CCCCC3)C(=O)N12 (stereo unspecified)	none (no result: YB-1 expr inh)
C[C@@H]1CCCCO[C@@H](CN(C)Cc2ccc(C(F)(F)F)cc2)[C@@H](C)CN([C@H](C)CO)C(=O)c2cc(NC(=O)c3ccncc3)ccc2O1	U2OS ROS induce 98.0
CCc1cc(C(c2ccc(Cl)cc2)N2CCN(CCO)CC2)c(NC(=O)c2ccccc2)s1 (stereo unspecified)	U2OS ROS induce 89
C[C@H]1CN([C@@H](C)CO)C(=O)Cc2cc(NS(=O)(=O)c3ccc(Cl)cc3)ccc2O[C@@H]1CN(C)S(=O)(=O)c1ccc(Cl)cc1	U2OS ROS induce 84
C[C@H](CO)N1C[C@H](C)[C@@H](CN(C)Cc2ccc(C(F)(F)F)cc2)Oc2ccc(NS(=O)(=O)c3ccc(Cl)cc3)cc2C1=O	none
O=C(c1cnn2c(C(F)(F)F)cc(-c3ccccc3)nc12)N1CCCC1	none (no result: YB-1 expr inh)
Cc1ccc(Oc2ncccc2NC(=O)c2ccc3c(c2)OCCCO3)c2c1CCC2	none (no result: YB-1 expr inh)
CC(C)(C)c1ccc(-c2noc(CCn3c(=O)oc4ccccc43)n2)cc1	none (no result: YB-1 expr inh)
COc1ccc(/C=C2/Oc3ccccc3N(CC(=O)O)C2=O)cc1	none (no result: YB-1 expr inh)
Cc1ccc(S(=O)(=O)Nc2ccc3c(c2)CC(=O)N([C@H](C)CO)C[C@@H](C)[C@@H](CN(C)S(=O)(=O)c2ccc(Cl)cc2)O3)cc1	U2OS ROS induce 94
O=S(=O)(Cc1ccccc1)NC1CCCCC1	none (no result: YB-1 expr inh)
Cc1ccc(S(=O)(=O)N(CCc2ccccc2)CC(=O)Nc2ccc(C(C)C)cc2)cc1	none (no result: YB-1 expr inh)
COc1ccc(-c2cc3cc(OC)c(OC)cc3c(Cc3ccccc3)n2)cc1	U2OS ROS induce 154.7
Cc1noc(C)c1S(=O)(=O)Nc1ccc2c(c1)C(=O)N([C@H](C)CO)C[C@@H](C)[C@@H](CN(C)Cc1ccc(Cl)c(Cl)c1)O2	U2OS ROS induce 101.3
Cc1nc(NCCc2ccccc2)c2c3c(sc2n1)CCCC3	U2OS ROS induce 127 (no result: YB-1 expr inh)
O=C(NCCc1ccc(Cl)cc1)c1cc(=O)[nH]c2ccc(Br)cc12	none (no result: YB-1 expr inh)
COC(=O)C1CCCN1S(=O)(=O)c1ccccc1 (stereo unspecified)	none
CC(=O)Oc1ccc2cc(-c3nc4c(s3)CCc3ccccc3-4)c(=O)oc2c1	U2OS ROS induce 129 (no result: YB-1 expr inh)
COc1cc(-c2oc3cc(O)cc(O)c3c(=O)c2O[C@@H]2O[C@H](CO)[C@@H](O)[C@H](O)[C@H]2O)ccc1O[C@@H]1O[C@H](CO)[C@@H](O)[C@H](O)[C@H]1O	none
CCOC(=O)c1cc(-c2ccnn2S(=O)(=O)c2cccc(C(F)(F)F)c2)on1	U2OS ROS induce 184 (no result: YB-1 expr inh)
Cc1cc(C(=O)Nc2cccc3c2O[C@@H](CN(C)Cc2ccc(Oc4ccccc4)cc2)[C@H](C)CN([C@@H](C)CO)C3=O)n(C)n1	U2OS ROS induce 117
CCOC(=O)c1c(-c2ccccc2)csc1NC(=O)Cn1c(=O)oc2ccccc21	none (no result: YB-1 expr inh)
CC(C)(C)C1CCC2(CC1)C(C#N)C2(C#N)C(=O)c1ccccc1 (stereo unspecified)	U2OS ROS induce 159
COc1ccccc1Nc1nc(N)nc(CSc2ncccn2)n1	none (no result: YB-1 expr inh)
COC(=O)c1ccc2c(c1)NC(=O)CO2	none (no result: YB-1 expr inh)
O=C(O)c1cccc(Nc2nc(Nc3ccccc3)nc(N3CCCC3)n2)c1	U2OS ROS induce 150 (no result: YB-1 expr inh)
C[C@@H]1CN([C@H](C)CO)C(=O)Cc2cc(NS(=O)(=O)c3ccccc3)ccc2O[C@@H]1CN(C)Cc1ccc(C(F)(F)F)cc1	none
C[C@@H]1CN([C@H](C)CO)C(=O)c2cccc(NC(=O)Nc3ccccc3)c2O[C@H]1CN(C)Cc1ccc(Oc2ccccc2)cc1	none
NC(=O)CN1C(=O)CCSc2ccccc21	none (no result: YB-1 expr inh)
O=C(NCc1ccc(-c2cccs2)s1)NC(=O)c1ccccc1	none (no result: YB-1 expr inh)
C[C@H](CO)N1C[C@H](C)[C@H](CN(C)Cc2ccccc2)Oc2ccc(NS(=O)(=O)c3ccc(Cl)cc3)cc2C1=O	YB-1 expr inh 6.13
COc1cc2cc(C)nc(Cc3cccc4ccccc34)c2cc1OC	none
O=C(O)C1=C[C@@H](c2ccccc2)C[C@@H](OCc2ccc(CO)cc2)O1	none
CCc1ccc(-c2cn3c4ccccc4nc3n2CCN2CCOCC2)cc1	U2OS ROS induce 89 (no result: YB-1 expr inh)
CC12CCC(CC(=O)c3ccccc3)(CC1)CC2	none
O=C(c1ccco1)c1cn(-c2ccccc2)nc1C(=O)c1nc2ccccc2s1	none (no result: YB-1 expr inh)
COc1cc(C)c(Br)cc1S(=O)(=O)NCCN1CCOCC1	U2OS ROS induce 142 (no result: YB-1 expr inh)
Cc1noc(C)c1S(=O)(=O)Nc1ccc2c(c1)C(=O)N([C@H](C)CO)C[C@H](C)[C@@H](CN(C)Cc1ccc(Cl)c(Cl)c1)O2	none
Cc1c(-c2ccccc2OC(=O)c2ccccc2)[nH]c2ccccc12	none (no result: YB-1 expr inh)
O=C(CCCCCCC(=O)Nc1ccccc1O)N/N=C/c1c(F)c(F)c(F)c(F)c1F	U2OS ROS induce inconclusive
Cc1oc2cc(OC(C)C)ccc2c(=O)c1-c1ccc2c(c1)OCCO2	YB-1 expr inh 6.9
COc1ccc(CC(=O)Sc2nc3ccccc3s2)cc1	none (no result: YB-1 expr inh)
CCN1CCN(C(=O)C2CCN(S(=O)(=O)c3ccc4c(c3)nc(C)n4C3CCCC3)CC2)CC1	none (no result: YB-1 expr inh)
CS(=O)(=O)Nc1ccc(S(=O)(=O)NCC2CCCO2)cc1 (stereo unspecified)	U2OS ROS induce 96 (no result: YB-1 expr inh)
Cc1c(CC(=O)NN)sc2ccc(Cl)cc12	none (no result: YB-1 expr inh)
CCOC(=O)C(C)Oc1cc2oc(=O)c3c(c2cc1Cl)CCCC3 (stereo unspecified)	none (no result: YB-1 expr inh)
COc1ccc(CSc2nnc(CSc3cccs3)n2C)cc1	U2OS ROS induce 87
CSc1nsc(SC)c1C(=O)NN1CCOCC1	none (no result: YB-1 expr inh)
O=C(NC1CCCC1)C1CCN(S(=O)(=O)c2ccc3nc(-c4ccccc4)[nH]c3c2)CC1	none (no result: YB-1 expr inh)

Source: PubChem BioAssay (Broad Institute)
